Most compounds without a hit are left out; they make up all but 22% or so of the library.
Shiga inhibitor: Shiga toxin inhibition. Vero cells, Shiga toxin protein synthesis inhibition reporter. inhibition, % at 38.7 µM. actives 9.2% (n = 290,000). AID 2315; in the data active = inhibition mostly above about 28%, no sharp cut-off; inactive = mostly below about 43%; note: 0% is about no effect
Pf growth 48h: P. falciparum growth inhibition at 48 hours (one generation). P. falciparum luciferase growth in erythrocytes, 48 h. Potency, µM (top dose mostly 28.7 µM), without a hit: at the highest dose activity change, negative = inhibition, usual class: inhibitors. actives 5.9% (n = 310,000); note: potency is the fitted concentration of half-maximal effect; % is set by controls: 0 for no effect and ±100 for the full control effect
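In quantitative HTS format, infected erythrocytes bearing luciferase-reporter parasites were treated for a single generation at 37 C. Luminescence after adding detection reagent served as the growth measure.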
Cycloheximide cs: affects cycloheximide protein synthesis inhibition readout, counter-screen. cell reporter, cycloheximide protein synthesis inhibition counterscreen. max response, %. actives 12% (n = 300,000); in the data active = max response mostly above about 13%, no sharp cut-off; inactive = mostly below about 14%; note: read at 38.3 µM for the half of the compounds with a filed dose; 0% is about no effect
Pf growth 96h: P. falciparum growth inhibition at 96 hour, primary screen for plastid delayed-death inhibitors | P. falciparum luciferase reporter growth, 96 h | Potency, µM (series often up to 28.7 µM), for the others: at the highest dose activity change, negative = inhibition, hits mostly inhibitors | actives 6.9% (n = 320,000) | AID 504834; note: potency is the fitted concentration of half-maximal effect; % is set by controls: 0 for no effect and ±100 for the full control effect
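Infected RBCs, 2% Hct / 0.05% parasitemia final; luciferase-reporter P. falciparum; cpd 96 h, 37 C, 5% CO2; luciferase detection reagent; luminescence.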
LmPK inh: LmPK (Leishmania mexicana) enzyme inhibition. Q27686. purified LmPK, Kinase-Glo ATP luminescence, 1 h. Potency, µM (titrated, usually from 57.5 µM), for the others: top-dose activity change, negative = inhibition, hits mostly inhibitors. actives 0.37% (n = 290,000); note: potency is the fitted concentration of half-maximal effect; % is set by controls: 0 for no effect and ±100 for the full control effect
Target sequence (Q27686 whole entry, looked up): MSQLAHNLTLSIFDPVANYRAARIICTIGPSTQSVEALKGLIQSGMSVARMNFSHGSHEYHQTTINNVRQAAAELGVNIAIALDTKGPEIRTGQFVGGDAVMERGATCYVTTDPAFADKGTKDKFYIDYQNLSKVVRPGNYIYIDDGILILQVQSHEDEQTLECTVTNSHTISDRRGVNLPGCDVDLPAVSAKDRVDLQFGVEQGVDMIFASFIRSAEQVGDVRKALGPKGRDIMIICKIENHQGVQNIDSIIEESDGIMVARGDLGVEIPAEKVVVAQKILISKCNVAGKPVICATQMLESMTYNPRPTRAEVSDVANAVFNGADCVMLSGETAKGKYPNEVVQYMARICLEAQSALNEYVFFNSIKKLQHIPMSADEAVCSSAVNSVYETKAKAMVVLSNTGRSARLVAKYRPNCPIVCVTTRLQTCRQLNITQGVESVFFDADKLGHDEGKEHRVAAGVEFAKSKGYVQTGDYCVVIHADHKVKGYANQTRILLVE
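qHTS format; LmPK 0.1 nM; substrates PEP 0.5 mM and ADP 0.1 mM. One-hour room-temperature incubation, then coupled luciferase luminescence; 0.5 nM enzyme wells mark activation.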
The depositor's hits bear a star; ? = inconclusive; · = not tested or not shown; [ ] = dose if it differs, or a comment. Unless noted, calls come from the whole dose curve; as a rule, active = well fitted inhibition curve with a large enough effect; inconclusive = small, poorly fitted or top-dose-only effect, or another doubt; inactive = no such curve, though single readings can be large or run the other way.

SMILES	Shiga inhibitor	Pf growth 48h	Cycloheximide cs	Pf growth 96h	LmPK inh
Cc1cccc(-c2noc(CN(C)C(=O)c3ccco3)n2)c1	154*	36%	30*	-4%	-3%
CC[C@H](C)Cc1cn([C@@H](CCCCNC(=O)OC(C)(C)C)C(=O)NCCCCCCCCCCC(=O)N2CCN(C(=O)OC(C)(C)C)CC2)nn1	·	2.1µM*	·	1µM*	·
COc1ccc(-c2noc(CNS(=O)(=O)c3ccccc3)n2)cc1	41	30%	17*	73%	-1%
O=C(CSc1nnc(-c2ccco2)o1)c1ccccc1	66	?	33*	?	-2%
Cc1noc(C)c1COc1ccccc1C(=O)N1CCN(S(=O)(=O)c2ccccc2C(F)(F)F)CC1	·	15µM*	·	?	·
C=CCN1CCN(C(=O)c2cc3c(s2)CCC(CC)C3)CC1 (configuration not stated)	50*	21%	37*	3%	-5%
CC1CN(C(=O)CCc2cc(C(C)(C)C)c(O)c(C(C)(C)C)c2)CC(C)O1 (configuration not stated)	16	?	9	7.4µM*	-10%
Cc1ccccc1Cn1ccc(=NCc2ccccc2)cc1	2	0.74µM*	-2	0.33µM*	-2%
CC(C)(C)c1ccc(C(=O)N2CCCN(C(=O)c3ccc(C(C)(C)C)cc3)CC2)cc1	-3	31%	-2	158%	2%
O=C(OCc1ccc([N+](=O)[O-])cc1)c1cnc(Cl)c(Cl)c1	-4	-8%	6	-3%	-1%
CN(C)c1nc(NCc2ccccc2)nc(SCC(=O)Nc2ccccc2)n1	-1	?	-5	?	-5%
CN1C(=O)OC(C)(C)C1=O	·	-9%[12.8 µM]	·	-22%[12.8 µM]	·
O=C(OCC(=O)N1CCC(Cc2ccccc2)CC1)c1ccccc1	79*	110%	55*	57%	-4%
COC(=O)c1c(C(=O)OC)c(-c2ccc(Br)cc2)n2c1CS(=O)C2 (configuration not stated)	-4	48%	-1	-21%	2%
CCCCOc1ccc(C(=O)N/C(=C\c2ccc(OC)cc2)C(=O)OCc2ccco2)cc1	8	?	-2	44%	2%
COc1ccc(CC(=O)N2CCC(Nc3nc4ccccc4n3Cc3ccc(F)cc3)CC2)cc1	-4	4.1µM*	-5	9.3µM*	4%
COC(=O)c1ccc(NC(=O)c2ccc(NS(=O)(=O)c3cccc4cccnc34)cc2)cc1	2	3%	-5	23%	-2%
O=C(CCCN1C(=O)C2CC=CCC2C1=O)Nc1cccc(F)c1 (configuration not stated)	23	10%	-1	-18%	-2%
CCCCNC(=O)NC12CC3CC(CC(C3)C1)C2	12	-13%	-1	?	-2%
Cc1ccc(CNCc2ccccc2Cl)cc1	22	·	16*	51%	0%
O=C(CN1CCN(Cc2ccc(Cl)cc2)CC1)N/N=C/c1c[nH]c2ccccc12	5	-6%	-6	?	1%
Cc1ccc(CNC(=O)c2ccc(N3CCC4(CC3)CC(c3ccccc3)=NO4)c(NC(=O)c3cccc(C)c3)c2)cc1	·	4.1µM*	·	?	·
Cc1ccc(-n2c(C)cc(/C=N/NC(=O)CC3(C)OCCO3)c2C)c(C)c1	15	9.3µM*	9	-23%	1%
O=C1C(=O)N(CCCN2CCOCC2)C(c2ccc([N+](=O)[O-])cc2)/C1=C(/O)c1ccc2c(c1)OCO2 (configuration not stated)	-4	-22%	15	?	5%
COc1ccc(NC(=O)CNS(=O)(=O)c2ccccc2)cc1Cl	4	-3%	14*	48%	1%
SMILES	Shiga inhibitor	Pf growth 48h	Cycloheximide cs	Pf growth 96h	LmPK inh
Cc1cc(OC(=O)c2ccccc2F)c([N+](=O)[O-])c(=O)[nH]1	-3	30%	-6	-25%	-13%
CNc1nc(C)nc(N/N=C/c2ccccc2)n1	53	101%	28*	21%	0%
Cc1cc(NC(=O)CCC(=O)N(Cc2ccco2)C2(C(=O)NC3CCCCC3)CCCC(C)C2)no1 (configuration not stated)	12	-28%	-4	?	1%
COc1ccc(C(=O)Nc2ccc(N3CCCC3)cc2)cc1Br	17	1%	12	?	3%
O=C(CCNS(=O)(=O)c1ccccc1)NCC1CCCCC1	·	29%	·	69%	·
COc1ccc(/C(N)=N/OC(=O)COc2ccccc2Cl)cc1	26*	92%	46*	251%	-3%
N#CCC(=O)N/N=C/c1cc([N+](=O)[O-])ccc1N1CCCC1	47*	?	33	?	1%
Cc1cc(=O)oc2cc(NC(=O)CCC(=O)O)ccc12	-12	19%	-1	77%	-1%
C=CCn1c(CCNC(=O)c2cccs2)nnc1SCC(=O)Nc1cccc(F)c1	-12	-8%	-2	·	1%
Cc1ccc(C(=O)N2CCN(Cc3ccc4c(c3)OCO4)CC2)cc1S(=O)(=O)N1CCOCC1	-9	?	-2	10µM*	-3%
Cc1cc(C)cc(N2CC(C(=O)OCC(=O)Nc3cc(C)on3)CC2=O)c1 (configuration not stated)	-10	18%	-5	?	-1%
CCOC(=O)C1C(C(=O)OC)=C(CC(C)C)c2ccccc2N1S(=O)(=O)C(F)(F)F (configuration not stated)	-3	·	7	·	·
CC(N=c1ccccn1C(=O)Nc1ccc(F)cc1)c1ccco1 (configuration not stated)	26	17%	7	?	-3%
Cc1ccc2nc3sc(C(=O)Nc4c(C)[nH]c(=O)[nH]c4=O)c(N)c3cc2c1	24	35%	31*	8.3µM*	-4%
Cc1cc(/C=N/NC(=O)C(O)(c2ccccc2)c2ccccc2)c(C)n1-c1ccccc1	4	-10%	7	?	1%
O=C(N/N=C/c1ccc2c(c1)OCO2)c1cccc(NC(=O)c2ccccc2Cl)c1	48*	2%	12	42%	0%
COc1ccccc1/C=N/NC(=O)c1ccc(NC(=O)c2cccc([N+](=O)[O-])c2)cc1	-2	5.2µM*	14	-1%	-11%
COc1ccc(C(=O)CC(=O)C(=O)Nc2ccccc2)cc1	36	10%	22	-3%	-1%
COc1cc(C(=O)Nc2ccc3oc(-c4cccnc4)nc3c2)cc(OC)c1OC	12	-16%	7	?	-2%
CC(C)Sc1nc2ccc(N3C(=O)C4CCCCC4C3=O)cc2s1 (configuration not stated)	24	13%	24*	17%	3%
COc1ccc(OCc2cc(C(=O)N3CCCN(C(C)=O)CC3)no2)c(Cl)c1	43*	8%	32*	11%	8%
Cc1c(NCc2cc(Cl)ccc2O)c(=O)n(-c2ccccc2)n1C	-13	?	-1	?	1%
O=C(N/N=C/c1ccc(-c2cccc(C(F)(F)F)c2)o1)c1ccccc1Br	74*	1%	11*	71%	-1%
CCOc1ccc(OCCOCCN2CCOCC2)cc1	-5	·	-5	26%	0%
